In PubChem BioAssay (NCATS):
Results filed as inconclusive are left out. The source made the active and inactive calls. Calls come from the whole dose curve; as a rule, active = well fitted curve in the direction sought with a large enough effect; inconclusive = small, poorly fitted or top-dose-only effect, or another doubt; inactive = no such curve, though single readings can be large; an effect the other way counts as inactive or inconclusive.

Experiments:
[1] = target: Calcium and integrin-binding protein 1 (Homo sapiens) (UniProt Q99828); test: Primary qHTS for Identification of Calcium Integrin Binding Protein 1 (CIB1) Competitor (AID 1508620);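 note: GST tagged CIB1 binding a fluorescein labelled alphaIIb integrin peptide tracer; top concentration of the series differs between compounds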
Chain of Calcium and integrin-binding protein 1 (Homo sapiens) (Q99828 whole entry, looked up): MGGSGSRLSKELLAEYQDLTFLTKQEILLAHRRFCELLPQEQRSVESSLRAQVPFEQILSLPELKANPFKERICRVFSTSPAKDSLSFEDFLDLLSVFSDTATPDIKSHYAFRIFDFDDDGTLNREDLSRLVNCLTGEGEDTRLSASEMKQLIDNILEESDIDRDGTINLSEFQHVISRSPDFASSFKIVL
Summary of the method: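 CIB1-GST (1 uM final) and compound incubated 15 min at room temperature before adding FITC-alphaIIb peptide tracer (100 nM final). Competition for binding read by fluorescence polarization (ex 480, em 540) after another 15 min at room temperature.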

[2] = Primary qHTS for inhibitors of nuclear receptor binding SET domain protein 2 (NSD2) in an isogenic RCH-ACV NSD2 p.E1099K mutant (9B) (AID 1645876); note: nearly all actives have a fitted effect of over 70% in size
[3] = Primary qHTS for inhibitors of nuclear receptor binding SET domain protein 2 (NSD2) in an RCH-ACV wild type WT cells (2C) (AID 1645877); note: nearly all actives have a fitted effect of over 70% in size

Measured: Potency

C=Cc1ccc(O[C@@H]2O[C@H](CO[C@@H]3O[C@@H](C)[C@H](O)[C@@H](O)[C@H]3O)[C@@H](O)[C@H](O)[C@H]2O)cc1
inactive: all assays above

C=C1CCC(OC(C)=O)C2(C)CC3OC(=O)C(C)=C3CC12 (stereo not given)
inactive: all assays above

C=CC(C)(O)C1CC2C3(C)CCCC(C)(C)C3C(O)C(O)C2(C)O1 (stereo not given)
inactive: all assays above

OCC1=C[C@@H](O)[C@@H]2C=CO[C@@H](O[C@@H]3O[C@H](CO)[C@@H](O)[C@H](O)[C@H]3O)[C@H]12
inactive: all assays above

CCC/C=C1\OC(=O)C2=C1CCC(O)C2O (stereo not given)
inactive: all assays above

COC(=O)C1=COC(O[C@@H]2O[C@H](CO)[C@@H](O)[C@H](O)[C@H]2O)/C(=C\COC(=O)/C=C/c2ccccc2)C1CC(=O)OCCc1ccc(O)cc1 (stereo not given in full)
inactive: all assays above

CN(C)CCC[C@]1(c2ccc(F)cc2)OCc2cc(C#N)ccc21
inactive: all assays above

C[C@H]1/C=C/C=C/C=C/C=C/C=C/[C@@H](O)[C@H](C(=O)O)[C@H](O)C[C@H](O)CCC[C@H](O)C[C@H](O)C[C@H](O)[C@@H](C)C(=O)O[C@@H]1C
inactive: all assays above

C=C(C(=O)O)[C@@H]1CC[C@@]2(C)CC[C@@H](O)C(=C)C2C1 (stereo not given in full)
inactive: all assays above

COc1cc(/C=C/C(=O)O)ccc1O[C@@H]1O[C@H](CO)[C@@H](O)[C@H](O)[C@H]1O[C@@H]1OC[C@](O)(CO)[C@H]1O
inactive: all assays above
